# In PubChem BioAssay:
# Unmarked numbers belong to inactive results. No rule for the calls is given here.
# Molecular target: Pantothenate synthetase (Mycobacterium tuberculosis (strain ATCC 25618 / H37Rv)) (UniProt P9WIL5)
# Test: Coupled enzyme confirmation of inhibitors against recombinant Mtb PanC (AID 375);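 also: 0% = full reaction with vehicle and 100% = no enzyme background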
# Conditions: coupled enzyme assay; at 10 µM, stronger effect = higher value
# Pantothenate synthetase (Mycobacterium tuberculosis (strain ATCC 25618 / H37Rv)), sequence (P9WIL5 whole entry, looked up): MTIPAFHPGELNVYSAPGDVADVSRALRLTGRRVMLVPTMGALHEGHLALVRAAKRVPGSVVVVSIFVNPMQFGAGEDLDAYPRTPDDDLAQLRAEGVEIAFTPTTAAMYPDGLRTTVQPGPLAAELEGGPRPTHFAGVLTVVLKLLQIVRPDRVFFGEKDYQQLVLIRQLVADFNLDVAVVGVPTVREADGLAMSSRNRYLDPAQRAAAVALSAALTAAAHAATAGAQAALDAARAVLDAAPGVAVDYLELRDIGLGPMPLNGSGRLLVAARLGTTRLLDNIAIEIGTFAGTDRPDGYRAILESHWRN
row,SMILES,inhibition [%]
1,CC1Cc2ccccc2N1S(=O)(=O)c1ccc2c(c1)n(C)c(=O)c(=O)n2C (stereo not given),0
2,Cc1ccc(C(=O)NCc2ccc3c(c2)OCO3)cc1S(=O)(=O)N1CCCCC1,0
3,CCOC(=O)c1cc2sc(C)cc2n1C(C)C(=O)OCC (stereo not given),11
4,CCCCn1c(CN2CCN(c3ccc(F)cc3)CC2)nc2c1c(=O)n(C)c(=O)n2C,2
5,COc1ccc(CN(C(=O)CSc2nnc(-c3ccccc3F)o2)c2ccc(F)cc2)cc1,0
6,CCSc1nnc(NC(=O)c2csc(C)c2)s1,1
7,O=C(O)c1ccc(NC(=O)c2cccs2)cc1,0
8,CC(=O)c1ccc2c3c(cccc13)C(=O)N(c1c(C)nn(C)c1C)C2=O,0
9,O=c1c2ccc(-c3nnc4n3-c3ccccc3SC4)cc2nc2n1CCCCC2,0
10,CCS(=O)(=O)c1nc2ccccc2n1CC(=O)N1CCCCC1,6
11,O=C(CS(=O)(=O)Cc1ccccc1)Nc1nc2ccccc2s1,0
12,Cn1nc(C(=O)N2CCOCC2)c2ccccc2c1=O,0
13,CCc1cc2c(NCCC(=O)O)nc(C)nc2s1,1
14,c1ccc(CC2CCN(C(c3cccs3)c3nnnn3C3CCCC3)CC2)cc1 (stereo not given),3
15,COc1ccc(NC(=O)c2ccco2)cc1NC(=O)c1cccs1,0
16,COC(=O)c1cc(NC(=O)C2CC=CCC2C(=O)O)cc(C(=O)OC)c1 (stereo not given),3
17,CC1=C(C(=O)NCc2ccccn2)C2(CCC(C)CC2)OC1=O (stereo not given),0
18,Nc1cc(CN2C(=O)c3ccccc3C2=O)cc(Cl)c1O,0
19,COc1ccccc1-c1nnc(SCC(=O)NC2CCCCC2)o1,0
20,CCCC(=O)Nc1ccc2oc(-c3cccnc3)nc2c1,0

row,SMILES,inhibition [%]
1,CC(C)(C)C(=O)OCC1OC(n2cnc(C(N)=O)n2)C(O)C1O (stereo not given),3
2,CC(=O)NCC(=O)N(Cc1ccco1)C1(C(=O)NC2CCCCC2)CCCCC1,0
3,Cn1cc(Br)c(C(=O)NC2CCCCC2)n1,4
4,CC(=O)Nc1ccc(NC(=O)Cn2cc3c(n2)CCC(C)C3)cc1 (stereo not given),3
5,Cc1csc2nc3ccccc3c(=O)n12,11
6,O=C(CCS(=O)(=O)c1cccc2nsnc12)N1CCN(Cc2ccc3c(c2)OCO3)CC1,0
7,Cc1c(C)c2ccc(OC3CCCCC3=O)cc2oc1=O (stereo not given),2
8,CC(=O)c1c(C)[nH]c(C(=O)Nc2c(C)n(C)n(-c3ccccc3)c2=O)c1C,7
9,CCS(=O)(=O)c1nc2ccccc2n1CC(=O)N1CCOCC1,0
10,O=C1CCCC2=C1C(c1cccc(Br)c1)n1nc(-c3ccco3)nc1N2 (stereo not given),0
11,Cc1nc2sc(C#N)c(N)c2c2c1CCCC2,2
12,CCN(CC)CCn1c(=N)n(CCO)c2ccccc21,0
13,CCC(c1nnc(SCC(=O)NCC2CCCO2)n1Cc1ccccc1)N(C)C (stereo not given),0
14,CCOC(=O)C1CCN(c2c(NC3CCCc4ccccc43)c(=O)c2=O)CC1 (stereo not given),2
15,CCSc1nc(O)c(CC)c(=O)n1C(C)CC (stereo not given),3
16,CSc1nc2c(ccc3ccccc32)o1,2
17,Cc1ccc(N2CCN(C(=O)c3ccccc3)CC2)c(C)c1,1
18,COc1ccc(C(=O)c2coc3ccc(O)c(CN4CCCCC4)c23)cc1,0
19,CCCS(=O)(=O)N1CCN(Cc2ccc(OCc3ccccc3)c(OC)c2)CC1,4
20,COc1ccccc1-c1ccc(Nc2cccc(C(C)=O)c2)nn1,0
